About 79,000 compounds went through this panel and 15% of them were active in at least one assay; those are over-represented in the sample as a whole. Cut-off read from the data, not from the text of the source: active = growth inhibition above about 70%; inactive = the rest.
How the values were obtained:
[1] = NCI Yeast Anticancer Drug Screen. Data for the rad50 strain (AID 155);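 note: 0% = growth of vehicle-only cultures of the same strain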; conditions: S. cerevisiae rad50 strain growth inhibition; at 50.0 µM; active compounds read high
In short: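 Genetically altered yeast (DNA repair pathway); compound treatment; growth inhibition vs vehicle ctrl.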

[2] = NCI Yeast Anticancer Drug Screen. Data for the mec2-1 strain (AID 157); conditions: S. cerevisiae mec2-1 strain, at 50.0 µM, active compounds read high
In short: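 mec2-1 yeast strain, carrying an alteration in DNA damage repair or cell cycle control, was exposed to compounds; growth inhibition was measured relative to vehicle-treated controls.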

[3] = NCI Yeast Anticancer Drug Screen. Data for the sgs1 mgt1 strain (AID 161);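 note: 0% = growth of cultures given vehicle only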; conditions: S. cerevisiae sgs1 mgt1 strain, at 50.0 µM, active compounds read high
In short: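 Compounds are added to genetically altered yeast, and growth is compared with cultures given vehicle alone to give percent inhibition.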

[4] = NCI Yeast Anticancer Drug Screen. Data for the cln2 rad14 strain (AID 165);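 note: 0% = growth equal to vehicle treated cultures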; conditions: S. cerevisiae cln2 rad14 strain, at 50.0 µM, active compounds read high
In short: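 Yeast carrying cln2 and rad14 alterations (cell cycle control and DNA damage repair) were exposed to compounds. Growth inhibition was measured against vehicle-treated controls.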

[5] = NCI Yeast Anticancer Drug Screen. Data for the bub3 strain (AID 167); conditions: S. cerevisiae bub3 mutant strain, at 50.0 µM, active compounds read high
In short: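 Yeast carrying a defined mutation is treated with each compound, and growth is compared with that of vehicle-exposed cells to give inhibition.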

[6] = NCI Yeast Anticancer Drug Screen. Data for the mlh1 rad18 strain (AID 175); conditions: S. cerevisiae mlh1 rad18 strain growth inhibition; at 50.0 µM; active compounds read high
In short: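 Growth inhibition of the yeast strain was measured after compound exposure and expressed relative to vehicle-treated controls. The strain carries defined defects in DNA damage repair.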

Measured: growth inhibition

COc1cccc(-n2cnc3c(=S)nc[nH]c32)c1
inactive: [1] 4.2% | [2] -9.3% | [3] 9.7% | [4] -41.6% | [5] -4.85% | [6] 1.9%

CN(CCC#N)c1ccc(/C=C(\C#N)c2ccc(Br)cc2)cc1
inactive: [1] 12.2% | [2] -23.8% | [3] 13.6% | [4] -12% | [5] -0.85% | [6] -18.9%

C=CC(C)C(C)C (stereo not given)
inactive: [1] 3.15% | [2] 0.4% | [3] -7.55% | [4] 4.3% | [5] 8.65% | [6] -4.8%

CC(=O)OCC1OC(OC(C)=O)C(NC(=O)CN(Cc2ccccc2)S(C)(=O)=O)C(OC(C)=O)C1OC(C)=O (stereo not given)
inactive: [1] -8.6% | [2] 13.9% | [3] -16.1% | [4] -1.65% | [5] 0.35% | [6] -4.05%

Ic1ccccn1
inactive: [1] 15.3% | [2] -11.3% | [3] -9.05% | [4] -29.8% | [5] -8.15% | [6] -1.2%

Cn1cnc([N+](=O)[O-])c1Sc1nccn1-c1ccccc1
inactive: [1] -10.8% | [2] -7.1% | [3] -7.8% | [4] 22.2% | [5] 0.75% | [6] -2.85%

CCN(CC)CC[n+]1ccc2c(C)c3[nH]c4ccccc4c3c(C)c2c1
inactive: [1] 37.8% | [2] -2.65% | [3] -4.1% | [4] 3.3% | [5] 31.3% | [6] 15.9%

[N-]=[N+]=Nc1ccccc1C(=O)N1C(=O)c2ccccc2C(=O)N(C(=O)c2ccccc2N=[N+]=[N-])c2ccccc21
inactive: [1] 1.35% | [2] 7.9% | [3] 0.8% | [4] 0.35% | [5] 11.9% | [6] -6.4%

Cc1ccc(Cl)c2c1C(=O)c1ccccc1C2=O
inactive: [1] 24.2% | [2] 7.65% | [3] 3.3% | [4] 14.8% | [5] 5.6% | [6] 23.9%

CC(C)C(NC(=O)C1CSC(C)(C)N1C=O)C(=O)O (stereo not given)
inactive: [1] -1.6% | [2] -0.1% | [3] -3.3% | [4] -8.35% | [5] 6.55% | [6] 2.25%

CC(=O)OC1CCCN(C)C1 (stereo not given)
inactive: [1] -3.2% | [2] 5.5% | [3] 4.6% | [4] -7.9% | [5] 8.75% | [6] -7.8%

COc1ccc(/C=C/c2nc(=S)[nH][nH]2)cc1OC
inactive: [1] -18.1% | [2] -21.5% | [3] 12.7% | [4] 12.3% | [5] 25.1% | [6] -3.1%

O=C(CCCC(=O)Nc1ccccc1)Nc1ccccc1
inactive: [1] -9.35% | [2] -6.9% | [3] -1.55% | [4] -35.2% | [5] -14.1% | [6] -15.7%

O=C1CCC(c2n[nH]c(=S)o2)N1 (stereo not given)
inactive: [1] -2.8% | [2] 22.7% | [3] 9.05% | [4] -6.65% | [5] 13.2% | [6] 4.75%

CC1(C)N=C(N)N=C(N)N1c1cccc(/C=C/c2ccc([N+](=O)[O-])cc2)c1
inactive: [1] 2.45% | [2] -7.35% | [3] -6.1% | [4] -43% | [5] -3.3% | [6] 9.75%

Cc1cccc2c(SCCCCCCSc3c4ccccc4nc4c(C)cccc34)c3ccccc3nc12
inactive: [1] -2.25% | [2] -8.1% | [3] -26.7% | [4] -21.5% | [5] -2.7% | [6] 7.05%

CC(=O)CC(C)(C)OCc1ccccc1
inactive: [1] -21.9% | [2] -4.95% | [3] -12.2% | [4] -43.4% | [5] 0.4% | [6] 26.1%

CC(=S)NC=C(C(N)=O)C(N)=O
inactive: [1] 6.65% | [2] 1.05% | [3] 11.7% | [4] 16% | [5] -4.2% | [6] -16.5%

CCOC(=O)c1c(-c2ccccc2)c(-c2ccccc2)cn1C
inactive: [1] 18.3% | [2] -7.45% | [3] 5.2% | [4] 25.9% | [5] 6.45% | [6] 24.3%

COC1CCC2C(C1)C(C1CCCCC1)C1CCCCC1C2C1CCCCC1 (stereo not given)
inactive: [1] -1.1% | [2] 8.05% | [3] -14.6% | [4] -7.25% | [5] -0.9% | [6] -7.65%

Reference: PubChem BioAssay (NCI)
